Bioassay records from PubChem.
This is a sample that favours compounds with a hit; in the whole collection about 0.86% have one here.
HIV TAR-Tat: HIV-1 TAR-Tat binding disruption; AID 1259389; z-score (no concentration beside the values); actives 0.6% (n = 100,000); HIV-1 TAR RNA, Tat peptide displacement FRET; stronger effect = higher value; active = z-score of 3 or more in at least 2 runs
CDC25B CDK2 inh: human CDC25B-CDK2/CyclinA binding inhibition. actives 0.72% (n = 94,000). z-score (no concentration beside the values). HTRF CDC25B-CDK2/CyclinA binding, anti-His/anti-Flag; stronger effect = higher value. P30305+P24941; in the data active = z-score above about 3.2
* marks the source's active call; other numbers are inactive results; . = not tested or not shown; ! = not confirmed by another sample.

SMILES | HIV TAR-Tat | CDC25B CDK2 inh
O=C(c1noc2ncnc(N3CCCC3)c12)N1CCN(c2ccccc2F)CC1 | -0.4 | .
Cc1ccc(CSc2nccn(-c3ccc(C)c(C)c3)c2=O)cc1 | 0.75 | .
CN1CCN(c2cc(NCCN3CCCC3)c3c4c(onc24)-c2ccccc2C3=O)CC1 | -3.5 | -2.2
CC(C)Cc1nn2c(=O)cc(COC(=O)c3ccc(Br)cc3)nc2s1 | -1.2 | .
O=C(Cn1c(-c2cccs2)cc2ccccc21)NCCN1CCOCC1 | 0.5 | .
O=C(CN1c2ccccc2NC2=C(C(=O)CCC2)C1c1cccs1)NC1CCCC1 (centres undefined) | 0.03 | .
CCCC(NS(=O)(=O)c1cc(-c2cc(C)no2)ccc1C)c1cccs1 (centres undefined) | 0.77 | .
COC(=O)c1cc2sccc2n1CC(=O)c1ccccc1 | 0.2 | 9.2*
O=c1[nH]c2ccc(S(=O)(=O)N3CCN(c4cccc(Cl)c4)CC3)cc2[nH]c1=O | 20* | 16
Cc1oc(-c2ccc(Cl)cc2)cc1-c1nn2c(-c3ccco3)nnc2s1 | 1.4 | -1.3
CCN(C(=O)c1noc2c1CSc1ccccc1-2)c1cccc(Cl)c1 | 0.67 | -1.3
COC(=O)c1c(C)oc2ccc(NS(=O)(=O)c3ccc(Cl)cc3)cc12 | 0.19 | -0.32
COC(=O)c1cc(S(=O)(=O)NCCN2CCc3ccccc3C2)c[nH]1 | 0.78 | .
Cc1cc2c(N)cccc2nn1 | . | 17*
COc1cccc2c1NC(C(=O)O)C1CC=CC21 (centres undefined) | 42* | 0.71
O=[N+]([O-])/C=C/c1ccsc1 | . | 0.24
CC1CCCC(NC(=O)C2(C)Cn3c(cc4occc43)C(=O)N2C2CCCC2)C1C (centres undefined) | 0.67 | .
CCCCCN(CCN1C(=O)c2ccccc2C1=O)CCN1C(=O)c2ccccc2C1=O | . | 0.05
CN(C)c1ccc(C2C(C#N)=C3N=C(N)c4ccccc4N3C3=C2C(=O)CC(C)(C)C3)cc1 (centres undefined) | -5.1 | 0.4
COc1ccccc1/C=C/c1nn2c(-c3ccc(F)cc3)nnc2s1 | 1.4 | -1.8
Cc1nc(Oc2cccc(F)c2)c2c(C)c(C)sc2n1 | 0.24 | .
Cc1ccc(-c2n[nH]c3c2cnc2cc4c(cc23)OCCO4)cc1 | -0.73 | .
Cc1sc(-c2c[nH]c3ccccc23)nc1-c1c[nH]c2ccccc12 | . | 18*
COc1cc2nc(SCC(=O)Nc3c(C)cc(C)cc3C)n3nc(C)nc3c2cc1OC | . | -0.93
COC(=O)c1cc(NC2c3ccccc3C(=O)N2c2ccc(Cl)cc2)cc(C(=O)OC)c1 (centres undefined) | 0.99 | -0.65
SMILES | HIV TAR-Tat | CDC25B CDK2 inh
N#C/C(=C\Nc1ccc2c(c1)OCCO2)C(=O)c1ccc(Cl)cc1 | . | -0.11
COc1cc2c(NC3CCN(C)CC3)nc(N3CCCN(C)CC3)nc2cc1OCCCN(C)C | 12* | .
COc1ccc(/C=C2\S/C(=N\S(=O)(=O)c3ccccc3)NC2=O)cc1OC | . | 2.5
Nc1nc(N2CCCCC2)nc(NC2CCCCC2)c1[N+](=O)[O-] | 0.94 | .
CC(=O)C[n+]1cccc2cccc(O)c21 | . | 2.2
Cc1cc(C)n2ncc(C(=O)NCCC(C)C)c2n1 | 1.5 | .
CC(=O)Oc1cc2c(C(=O)NC3CCS(=O)(=O)C3)c(C)oc2c2ccccc12 (centres undefined) | -7.7 | 10*
S=C1NCCc2ccccc21 | . | -0.43
COC(=O)[C@@]1(C)CC[C@]2(C)CC[C@]3(C)C(=CCC4[C@@]5(C)CCC(O)C(C)(C)C5CC[C@]43C)C2C1 (some centres undefined) | . | 5.2*
CCNc1cc(N2CCN(C)CC2)c2noc3c2c1C(=O)c1ccccc1-3 | 0.06 | -2.6
CCN(CC)c1ccc(NS(=O)(=O)c2ccc(-c3ccc(=O)[nH]n3)o2)c(C)c1 | -3.3 | .
CNC(=O)c1cc(=O)n(CC(=O)Nc2sc3c(c2C(=O)OC)CCC3)c2ccccc12 | 8.3* | .
COc1ccc(Nc2cc(Nc3cc(Cl)ccc3OC)ncn2)cc1 | -1.5 | -0.56
Cc1ccc(C)n1-c1cc(C(=O)O)cc(C(=O)O)c1 | 17* | 0.35
Cc1nc(C(F)(F)F)ccc1C(=O)NNC(=S)Nc1ccc(F)c(Cl)c1 | . | -0.77
CC(=O)Nc1nc(C)c(-c2csc(NCc3ccccc3)n2)s1 | . | 6.8*
Cn1c(=O)c2c(SCc3ccccc3F)nc(-c3cccs3)nc2n(C)c1=O | . | -0.7
CCCN1CCN(c2cc(NCC)c3c4c(onc24)-c2ccccc2C3=O)CC1 | -0.63 | -1.8
Cc1cc(NC(=O)CSc2ccc(-c3cccnc3)nn2)no1 | 1.5 | .
Cc1ccc(C2CC(=O)N3CN(c4ccc(CCO)cc4)CSC3=C2C#N)cc1 (centres undefined) | -0.54 | 7.1*
CCn1cnc2cc(NCc3ccco3)ccc21 | 0.58 | 16*
CCOC(=O)c1cc(CO)cc(C(=O)OCC)c1 | . | -2
CCC1CCCCN1C(=O)CCc1c(C)nc2nc(NCc3cccs3)[nH]n2c1=O (centres undefined) | 0.51 | -1
COc1ccccc1Cn1c(CN)nc2cccnc21 | 0.67 | -0.75
O=C1c2ccccc2-c2onc3c(N4CCOCC4)cc(NCCO)c1c23 | -4.5 | 0.79
SMILES | HIV TAR-Tat | CDC25B CDK2 inh
NC[C@H](O)c1ccc(O)c(O)c1 | 27* | 5.9*
N#CC1=C2N=C(N)c3ccccc3N2C2=C(C(=O)CCC2)C1c1ccccc1F (centres undefined) | -5.2 | 18*
CCc1cc2c(=O)oc(-c3ccccc3)nc2s1 | 0.63 | -0.8
Cc1c(C(=O)N(C)c2ccccc2F)sc2nc3n(c(=O)c12)CCCC3 | -0.5 | .
CCc1nnc(NC(=O)C(=O)c2cc(C)n(-c3ccc(F)cc3)c2C)s1 | 2.3 | -2.8
CC(=O)N1c2ccc(S(=O)(=O)N3CCCC3)cc2CC1C(=O)NCCN1CCOCC1 (centres undefined) | 2 | .
O=C1CC(c2ccc(F)cc2)=Nc2ccccc2N1 | 0.66 | .
Cc1c(C(=O)O)sc2ncnc(NCCC3=CCCCC3)c12 | 6.6* | .
O=C(Nc1cccc(C(=O)Nc2ccc(S(=O)(=O)O)c3cc(S(=O)(=O)O)cc(S(=O)(=O)O)c23)c1)Nc1cccc(C(=O)Nc2ccc(S(=O)(=O)O)c3cc(S(=O)(=O)O)cc(S(=O)(=O)O)c23)c1 | . | 4.6*
COc1cccc2c1Oc1ncccc1N(C(=O)CCC(=O)O)C2 | 0.06 | 1.8
COCCNC(=O)Cn1ncn2c(cc3ccccc32)c1=O | -0.41 | -1.1
CCc1ccc(-n2nnc(-c3nc(-c4ccccc4)no3)c2N)cc1 | 0.36 | .
Cc1ccc(Nc2ncnc3ccccc23)cc1C | . | 11*!
COc1cccc2c1NC(c1cccc3ccccc13)C1CC=CC21 (centres undefined) | 6.4* | -0.13
O=C(C1CCN(S(=O)(=O)c2cccnc2)CC1)N1CCSc2ccccc21 | 0.64 | .
O=C(CN1CCSc2ccccc21)NCc1cccs1 | 1.8 | .
CCCCc1nn2c(=O)cc(COC(=O)c3ccc(OC)cc3)nc2s1 | -0.35 | .
Nc1ccc(F)c(-c2nnc(-c3ccccc3)o2)c1 | 33* | .
NC(=O)c1nc(Nc2ccccc2)sc1NC(=O)c1cc(-c2ccco2)nc2ccccc12 | 20* | .
O=C(Cn1nc2c3ccccc3n(Cc3ccccc3)cc-2c1=O)NCc1ccc(F)cc1 | -1 | .
CSc1nc(N)nc2sc3c(O)cc(=O)[nH]c3c12 | 11* | 6.5
Cc1cc(NC(=O)c2cc3c(=O)n4cccc(C)c4nc3n2C)ccc1Br | -2.2 | .
